An excerpt weighted towards active compounds, which were near 4.6% of everything screened.
NR3A LBD binder: modulators (binders) of human NR3A ligand-binding domain; actives 2.5% (n = 340,000); Tm shift relative to glycine control, % at 25 µM; NR3A LBD differential scanning fluorimetry, Tm shift; 0% = protein alone, 100% = glycine-bound protein; AID 1259313;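 active = melting temperature shift of at least 10% of the positive control shift, at one fixed dose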
FAS-TE inh: inhibitors of human fatty acid synthase thioesterase domain; actives 0.67% (n = 360,000); inhibition, % at 15 µM; P49327; recombinant FAS-TE, OMFH fluorogenic substrate, fluorescence endpoint;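 active = compounds whose normalised, plate-corrected inhibition of enzyme fluorescence in the single-dose primary screen is 50% or more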;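 also: 0% = DMSO with enzyme and 100% = substrate without enzyme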
proKLK7 act: proKLK7 (human) activation, primary screen. purified proKLK7, EDANS-DABCYL substrate fluorescence; 100% is mature enzyme control, 0% vehicle. activation, % at 7 µM. actives 0.9% (n = 370,000). AID 652039;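 active = activation above the mean of all tested compounds plus 3 SD, computed per campaign excluding outliers beyond control limits, cut at about 13% in these data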
ADAM17 inh: ADAM17 inhibition, QFRET primary screen; AID 720648; P78536; actives 0.83% (n = 370,000); inhibition, % at 6.95 µM; recombinant ADAM17, EDANS/DABCYL FRET peptide cleavage;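 active = inhibition above the mean of compounds lying between control limits plus 3 SD, set per campaign, cut at about 8.5% in these data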;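 also: 0% = DMSO-only wells as the low control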
Target sequence (P78536 215-824 limits assumed): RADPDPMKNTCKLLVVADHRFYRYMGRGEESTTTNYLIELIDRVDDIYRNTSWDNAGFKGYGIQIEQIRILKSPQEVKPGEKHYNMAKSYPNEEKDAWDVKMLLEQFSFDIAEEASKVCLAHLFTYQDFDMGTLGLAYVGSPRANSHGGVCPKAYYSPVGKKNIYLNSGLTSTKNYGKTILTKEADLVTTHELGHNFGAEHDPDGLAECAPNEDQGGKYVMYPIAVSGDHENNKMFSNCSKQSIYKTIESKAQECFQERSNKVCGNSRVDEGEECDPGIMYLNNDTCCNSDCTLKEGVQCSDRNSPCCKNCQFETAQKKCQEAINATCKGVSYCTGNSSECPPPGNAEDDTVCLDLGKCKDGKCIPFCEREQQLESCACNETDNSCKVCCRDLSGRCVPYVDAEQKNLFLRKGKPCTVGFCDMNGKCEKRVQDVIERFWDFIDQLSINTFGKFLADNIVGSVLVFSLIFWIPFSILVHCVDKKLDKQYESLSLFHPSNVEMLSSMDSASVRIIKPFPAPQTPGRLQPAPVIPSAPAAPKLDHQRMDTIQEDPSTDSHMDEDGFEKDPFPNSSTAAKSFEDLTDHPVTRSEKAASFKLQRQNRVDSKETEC
ADAM10 inh: inhibits human ADAM10 | inhibition, % at 7 µM | O14672 | recombinant ADAM10, EDANS/DABCYL FRET peptide cleavage, 3 h | AID 720582 | actives 0.62% (n = 370,000);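 active = inhibition above a per-campaign cutoff equal to the mean of compounds falling between control-based bounds plus 3 SD, cut at about 20% in these data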;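 also: 0% = DMSO wells while the 100% control is not disclosed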
ADAM10 counter: ADAM10 inhibition, counter-screen for ADAM17 exosite hits; shares compounds with ADAM17 inh; recombinant ADAM10, EDANS/DABCYL FRET peptide cleavage, 3 h; inhibition, % at 6.95 µM; actives 47% (n = 2,900); AID 743256;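 active = mean inhibition over the triplicate runs exceeds the activity threshold set in the earlier primary screen, cut at about 20% in these data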;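 also: 0% = DMSO wells and 100% = marimastat wells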
ADAM17 confirm: confirmation of inhibitors of human ADAM17 | shares compounds with ADAM17 inh | recombinant ADAM17, EDANS/DABCYL QFRET peptide cleavage | inhibition, % at 6.95 µM | actives 65% (n = 2,900);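 active = mean inhibition across replicates above the hit cutoff set in the primary screen, cut at about 8.5% in these data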;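 also: 0% = DMSO wells and 100% = marimastat wells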
The depositor's hits bear a star; i = inactive; . = no result shown.

SMILES	NR3A LBD binder	FAS-TE inh	proKLK7 act	ADAM17 inh	ADAM10 inh	ADAM10 counter	ADAM17 confirm
O=C(Nc1ccccc1)c1ccc(-c2ccccc2C(F)(F)F)o1	-3	31	-1	9.2*	16	15	9
Nc1ccc2nc(CCCCCCCCc3nc4ccc(N)cc4[nH]3)[nH]c2c1	0	-12	0	13*	11	4	3
CCOC(=O)c1c(NC(=O)CSc2c[nH]c3ccccc23)sc2c1CCC2	3	31	2	9.8*	18	34*	21*
COc1ccccc1NC(=O)CN1C(=O)NC2(CCCCCCC2)C1=O	-2	-2	0	6	2	.	.
Cc1ccc(NC(=O)CN2C(=O)NC(Cc3c[nH]c4ccccc34)C2=O)cc1S(=O)(=O)N1CCCCC1 (stereo not given)	12*	8	1	11*	19	22*	14*
CCC[C@H]1[C@@H](OC(=O)NCc2ccc(OC)cc2)CC[C@@]23CCCN2C(=O)CCC[C@@H]13	.	.	.	1	3	.	.
Cc1ccc(OCCC(=O)OCC(=O)NC(=O)NC2CCCCC2)cc1	1	4	0	9.0*	-11	30*	14*
O=C(NC(=S)NCCc1ccccc1)c1ccccc1F	8	22	1	10*	13	12	6
C[C@@H]1CN([C@@H](C)CO)C(=O)CCCn2cc(nn2)CO[C@H]1CN(C)S(C)(=O)=O	.	.	0	0	-26	.	.
Cc1noc(C)c1S(=O)(=O)N(C)C[C@H]1Oc2c(NC(=O)C3CCCCC3)cccc2C(=O)N([C@H](C)CO)C[C@@H]1C	-1	-6	0	10*	5	5	2
CCCc1cc(=O)oc2c3c(cc(OCC(=O)NCC4CCC(C(=O)O)CC4)c12)OC(C)(C)CC3 (stereo not given)	-4	-6	-2	-211	i	.	.
CC(OC(=O)c1cc(S(=O)(=O)Nc2ccc(F)cc2)ccc1Cl)C(=O)Nc1ccc2c(c1)OCCO2 (stereo not given)	9	18	0	9.8*	12	12	8
O=C1OCCN1C(=O)[C@H]1[C@H](c2ccccc2)C(c2cccc(Cl)c2)=NN1c1ccc(Br)cc1	7	49	-91	-131	i	.	.
CCc1cc(/C(Cc2ccc3ccccc3n2)=N\O)c(O)cc1O	29*	-138	0	9.2*	15	30*	22*
N#Cc1c(NC(=O)CSc2nc(-c3ccccc3)cc(C(F)(F)F)n2)sc2c1CCC2	7	19	0	3	7	.	.
Oc1ccccc1N=Nc1ccccc1O	0	8	-1	2	8	.	.
CCOC(=O)[C@]12CCCC=C1N(Cc1cccc3ccccc13)C(=O)[C@H](CC(=O)NCCc1ccccc1OC)C2	.	21	0	9.7*	11	24*	17*
C[C@H](CO)N1C[C@H](C)[C@@H](CN(C)C(=O)Nc2ccnc(N3CCOCC3)c2)OCc2cn(nn2)CCCC1=O	.	.	0	-8	-16	.	.
COc1ccc(NC(=O)COc2ccccc2Cc2ccccc2)cc1S(N)(=O)=O	-9	9	0	11*	19	8	2
O=C(C[n+]1ccccc1)Nc1nc2ccccc2s1	-10	-11	0	9.4*	15	9	15*
O=c1[nH][nH]c2c1[C@@H](c1ccc(F)cc1)O[C@H](CCc1ccccc1)C2	.	-44	0	8	19	.	.
CCCC(=O)Nc1ccc(-c2csc(NNC(C)=O)n2)cc1	1	-4	-3	0	4	.	.
CC1=NN(c2ccc(F)cc2)C(=O)C1C(c1cccc(O)c1)c1c(C)[nH]n(-c2ccc(F)cc2)c1=O (stereo not given)	6	3	0	3	8	.	.
CCCC(=O)N1CC2(C)CN(C(=O)CCC)CC(CCC)(C1)C2=O	0	-7	0	12*	8	5	5
COc1ccc2c(ccc[n+]2[O-])c1	0	-7	0	-6	-32	.	.
